ChEMBL document CHEMBL3988442, “University of Dundee, Small-Polar-MMV Screening Library” (2021)
Hit rate of the full screen: of about 48,000 compounds, about 13,000 (27%) showed an effect of 50% or more. The list shows a part of the results.

tested on: Wolbachia pipientis; test: Anti-Wolbachia Cell-Based Screen; type: functional; parameters: scale not given: in the data most compounds retested in dose-response had high values; settings: 5 µM

First: CN(CCN1CCOCC1)S(=O)(=O)CC1CCCC1
Second: CC1=C(CCN2C[C@H](O)[C@@H](N3CCOCC3)C2)C(C)(C)CCC1
The “Percent Effect” value of the first is lower: -5.333% for the first, 0.7691% for the second.

Going from `CCOC(C)c1nc(Cn2cccn2)cs1` (centres undefined) to `CC(C)Cc1nc(CN(C)CCOc2ccccc2F)no1`, the “Percent Effect” value rises from -9.016% to 2.804%.

Going from `CNC(=O)NC(=O)C(C)Nc1ccccc1OCCOC` (centres undefined) to `COCCOCC(=O)NC(C#N)c1ccccc1C` (centres undefined), the “Percent Effect” value falls from -4.777% to -6.044%.

Going from `CC(NC(=O)CCCOc1ccccc1Cl)c1ccncc1` (centres undefined) to `N#CC(NC(=O)CCCOc1cccnc1)c1ccccc1Cl` (centres undefined), the “Percent Effect” value rises from -5.122% to 111.5%.

Compared with `COCCOCC(=O)NC(C#N)c1cccc(Cl)c1Cl` (centres undefined), `Cc1ccccc1C(C#N)NC(=O)CCCOc1cccnc1` (centres undefined) is higher in “Percent Effect” value: -5.462% for the first, 81.76% for the second.

First: N#CC(NC(=O)CCCOc1cccnc1)c1ccc(F)cc1F (centres undefined)
Second: CCCC(C#N)NC(=O)CCCOc1cccc(F)c1 (centres undefined)
The “Percent Effect” value of the first is higher: 86.86% for the first, -0.6223% for the second.

First: CCC(C#N)NC(=O)CCCOc1cccc(C(C)=O)c1 (centres undefined)
Second: N#CC(NC(=O)CCC(=O)NC1CCCC1)c1ccc(F)cc1F (centres undefined)
The “Percent Effect” value of the first is higher: 2.653% for the first, -15.9% for the second.

Compared with `CC(C)c1ccc(S(=O)(=O)Cc2nc(N)nc(N(C)C)n2)cc1`, `CCc1nc(NS(=O)(=O)c2ccc(C)cc2Cl)no1` is lower in “Percent Effect” value: 13.19% for the first, -7.333% for the second.

Going from `COc1c(NC(=O)N(C)CCOc2ccccc2)c(C)nn1C` to `COc1cccc(OCc2cc(C(=O)NC[C@H]3CCCN3)n[nH]2)c1`, the “Percent Effect” value rises from -49.81% to -9.254%.

Going from `c1ccn2c(SCC3CN=C(N4CCOCC4)S3)ncc2c1` (centres undefined) to `Cc1cnn(CC2CCCCN2c2ncnc3ccccc23)c1` (centres undefined), the “Percent Effect” value falls from 6.715% to -9.464%.

Going from `O=S(=O)(NC1CCN(CC(F)(F)F)C1)c1cc(F)cc(F)c1` (centres undefined) to `Fc1cccc(N2C[C@H]3CCN(c4cccnc4)C[C@H]3C2)c1.O=C(O)C(F)(F)F`, the “Percent Effect” value rises from -11.02% to 6.711%.

Compared with `COCC(=O)N1CCC(c2cc(N(C)C)cc(C)n2)CC1`, `COCC(=O)N1CCC(c2cc(-c3ccc(N)nc3)cc(C)n2)CC1` is lower in “Percent Effect” value: 144.6% for the first, 134.8% for the second.

First: COCC(=O)N1CCC(c2noc3nc(C)cc(C(F)(F)F)c23)CC1
Second: COCC(=O)N1CCC(c2cc(C(F)(F)F)n3ccnc3n2)CC1
The “Percent Effect” value of the first is lower: -9.714% for the first, -3.76% for the second.

Compared with `CN(c1cccc(C#N)c1)S(=O)(=O)c1cc(C(=O)O)ccc1Cl`, `O=C(Cn1ccc(=O)[nH]c1=O)NCC1Cc2ccccc2O1` (centres undefined) is higher in “Percent Effect” value: -8.921% for the first, 0.2234% for the second.

First: CCc1ncc2c(n1)CN(CC1CCCCO1)CC2 (centres undefined)
Second: CCOc1cncc(N2CCCC2c2nnc3n2CCCCC3)n1 (centres undefined)
The “Percent Effect” value of the first is lower: -28.59% for the first, 129.6% for the second.

First: CCN(C(=O)c1ccc2nnc(C3CCN(C(C)=O)C3)n2c1)C(C)C (centres undefined)
Second: CC(C)c1csc(C2CCCN(C(=O)c3ccc(=O)n(C)c3)C2)n1 (centres undefined)
The “Percent Effect” value of the first is lower: -2.519% for the first, 2.326% for the second.

Going from `CNC(=O)c1cccc(NC(=O)NC(C)c2cc(C)oc2C)c1C` (centres undefined) to `CC(C)NC(=O)NC[C@H]1OC[C@@H](NCc2ccc(F)cc2)[C@@H]1O`, the “Percent Effect” value rises from -16.36% to 8.979%.

First: O=C(O)C(F)(F)F.O=C([C@@H]1CC[C@@H]2[C@@H](CCN2Cc2cccc(F)c2)O1)N1CCCCO1
Second: O=C(O)C(F)(F)F.O=C([C@H]1C[C@@H]2CCN(c3cccc(F)c3)C[C@H]2O1)N1CCCCO1
The “Percent Effect” value of the first is lower: -25.86% for the first, 96.52% for the second.

Going from `O=C(O)C(F)(F)F.O=C([C@@H]1C[C@@H]2CCN(c3cccc(F)c3)C[C@H]2O1)N1CCCC1` to `O=C(O)C(F)(F)F.O=C([C@H]1C[C@@H]2CCN(c3cccc(F)c3)C[C@H]2O1)N1CCCC1`, the “Percent Effect” value rises from 103.2% to 111.1%.

Compared with `CN1CCN(C(=O)[C@@H]2C[C@@H]3CCN(c4cccc(F)c4)C[C@H]3O2)CC1`, `CN1CCN(C(=O)[C@H]2C[C@@H]3CCN(c4ncc(F)cn4)C[C@@H]3O2)CC1.O=C(O)C(F)(F)F` is lower in “Percent Effect” value: 96.73% for the first, -9.48% for the second.

Going from `O=S(=O)(C1CC1)N1CCOC2(CCCN(c3cccc(F)c3)C2)C1` (centres undefined) to `COc1ccc(CC(=O)N2CCC(c3nnc4n3CCC4)CC2)cc1F`, the “Percent Effect” value falls from 7.053% to -6.133%.

Compared with `Cc1ccc(CN2CC[C@H]3C[C@H](C(=O)N4CCCO4)O[C@@H]3C2)o1.O=C(O)C(F)(F)F`, `CC1c2ncc(COCC3CC3)n2CCN1C.O=C(O)C(F)(F)F` (centres undefined) is lower in “Percent Effect” value: -11.63% for the first, -13.39% for the second.

First: CCOc1c(Br)cc(CNCCc2nnc3n2CCCCC3)cc1OC.Cl
Second: Clc1cncc(N2CCCC2c2nnc3n2CCCCC3)n1 (centres undefined)
The “Percent Effect” value of the first is lower: 15.42% for the first, 118.9% for the second.

First: O=C(C1CCC1)N1CCCC1c1nnc2n1CCCCC2 (centres undefined)
Second: Cn1cc(CN2CCC(F)(F)C3(CCN(c4ncc(F)cn4)C3)C2)cn1.O=C(O)C(F)(F)F (centres undefined)
The “Percent Effect” value of the first is lower: -4.579% for the first, 107.8% for the second.

With `Cc1ccc(C(C(=O)N2CC(c3ccccn3)C2)N(C)C)cc1` (centres undefined) the “Percent Effect” value was 13.16%.
